Inconclusive results are not listed. Activity calls are given as the source filed them. Calls come from the whole dose curve; as a rule, active = well fitted curve in the direction sought with a large enough effect in the repeat runs; inconclusive = weak or mixed curves; inactive = no such curve, though single readings can be large; an effect the other way counts as inactive or inconclusive.
Experiments:
[1] = A CellTox Green Cytotoxicity Assay to monitor cytotoxicity in HepG2 cells - 0 hour (AID 1224882); note: nearly all actives have a fitted effect of over 35% in size
Summary of the method: (§1)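 Read-out is fluorescence of a cyanine dye excluded from live cells that stains DNA of dead HepG2 cells, with signal proportional to cytotoxicity. Plates were read at 0, 8, 16, 24, 32 and 40 h after compound addition.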

[2] = A CellTox Green Cytotoxicity Assay to monitor cytotoxicity in HepG2 cells - 32 hour (AID 1224883); note: nearly all actives have a fitted effect of over 50% in size
Summary of the method: as §1

[3] = A CellTox Green Cytotoxicity Assay to monitor cytotoxicity in HEK293 cells - 8 hour (AID 1224884); note: nearly all actives have a fitted effect of over 35% in size
Summary of the method: (§2)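 Nonlytic real-time cytotoxicity: HEK293 + CellTox Green reagent plated, 5 h preincubation, pintool compound addition (23 nL in DMSO), 37 C for 40 h, fluorescence measured at successive time points.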

[4] = qHTS RealTime-Glo MT Cell Viability Assay in HepG2 cells - 16 hour (AID 1224885); note: nearly all actives have a fitted effect of over 50% in size
Summary of the method: (§3)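 qHTS, HepG2, 600 cells/well, RealTime-Glo (NanoLuc + prosubstrate) added with cells; 5 h preincubation; DMSO compound addition; 37 C; luminescence at 0/8/16/24/32/40 h.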

[5] = qHTS RealTime-Glo MT Cell Viability Assay in HEK293 cells - 24 hour (AID 1224886); note: top concentration of the series differs between compounds; nearly all actives have a fitted effect of over 50% in size
Summary of the method: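 Assay medium contained NanoLuc luciferase plus cell-permeant prosubstrate, added with HEK293 cells at 600 cells/well. After 5 h at 37 C/5% CO2 compounds were added; plates stayed at 37 C for 40 h with serial luminescence reads.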

[6] = qHTS RealTime-Glo MT Cell Viability Assay in HEK293 cells - 8 hour (AID 1224887); note: top concentration of the series differs between compounds; nearly all actives have a fitted effect of over 50% in size
Summary of the method: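 Cells were seeded together with NanoLuc luciferase and a prosubstrate that viable cells reduce to a luciferase substrate. After a 5 h incubation at 37 C/5% CO2, compounds were added and luminescence was measured repeatedly during 40 h of treatment.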

[7] = A CellTox Green Cytotoxicity Assay to monitor cytotoxicity in HEK293 cells - 16 hour (AID 1224888); note: nearly all actives have a fitted effect of over 35% in size
Summary of the method: as §2

[8] = qHTS RealTime-Glo MT Cell Viability Assay in HepG2 cells - 0 hour (AID 1224889); note: nearly all actives have a fitted effect of over 50% in size
Summary of the method: as §3

[9] = A CellTox Green Cytotoxicity Assay to monitor cytotoxicity in HepG2 cells - 8 hour (AID 1224890); note: nearly all actives have a fitted effect of over 45% in size
Summary of the method: as §1

[10] = qHTS assay to identify small molecule antagonists of the estrogen receptor alpha (ER-alpha) signaling pathway using the BG1 cell line in the presence of 0.1 nM 17-beta-estradiol - cell viability counter screen (AID 1259241); note: nearly all actives have a fitted effect of over 40% in size
Summary of the method: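 Cytotoxicity counter-screen: live-cell protease activity measured by fluorescence (30 min reagent step) in the same wells. Cells were VM7Luc4E2 with endogenous ER-alpha and ERE-driven luciferase, treated 22 hr at 37C alongside 0.1 nM 17beta-estradiol final.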
% is set by controls: 0 for no effect and ±100 for the full control effect.

CCC(=O)O[C@]1(C(=O)SCF)[C@H](C)C[C@H]2[C@@H]3C[C@H](F)C4=CC(=O)C=C[C@]4(C)[C@@]3(F)[C@@H](O)C[C@@]21C
inactive: Potency [1] | Potency [2] | Potency [3] | outcome [4] | Potency [5] | Potency [6] | Potency [7] | Potency [8] | Potency [9] | Potency [10]

Cc1nnc(SCC2=C(C(=O)O)N3C(=O)[C@@H](NC(=O)Cn4cnnn4)[C@H]3SC2)s1
inactive: Potency [1] | Potency [2] | Potency [3] | outcome [4] | Potency [5] | Potency [6] | Potency [7] | Potency [8] | Potency [9] | Potency [10]

CN(C)CC[C@@H](c1ccc(Cl)cc1)c1ccccn1
inactive: Potency [1] | Potency [2] | Potency [3] | outcome [4] | Potency [5] | Potency [6] | Potency [7] | Potency [8] | Potency [9] | Potency [10]

O=C(C(Cl)Cl)N1CCOC12CCCCC2
inactive: Potency [1] | Potency [2] | Potency [3] | outcome [4] | Potency [5] | Potency [6] | Potency [7] | Potency [8] | Potency [9]

COC(=O)c1ccc(OC)cc1
inactive: Potency [1] | Potency [2] | Potency [3] | outcome [4] | Potency [5] | Potency [6] | Potency [7] | Potency [8] | Potency [9] | Potency [10]

C[C@@H]1CN(c2c(F)c(F)c3c(=O)c(C(=O)O)cn(C4CC4)c3c2F)C[C@H](C)N1
inactive: cytotoxicity [1] -1.92% [at 15.8 µM] | cytotoxicity increase [2] -14.8% [at 15.8 µM] | cytotoxicity increase [3] -0.256% [at 15.8 µM] | activity change, negative = cytotoxic [4] -2.02% [at 15.8 µM] | activity change, negative = cytotoxicity [5] 9.9% [at 15.8 µM] | activity change, negative = cytotoxicity [6] 0.326% [at 15.8 µM] | activity change [7] 1.09% [at 15.8 µM, stronger effect = higher value] | activity change, negative = cytotoxicity [8] -0.832% [at 15.8 µM] | cytotoxicity increase [9] -9.96% [at 15.8 µM]

Nc1cccc(S(=O)(=O)O)c1
inactive: Potency [1] | Potency [2] | Potency [3] | outcome [4] | Potency [5] | Potency [6] | Potency [7] | Potency [8] | Potency [9] | Potency [10]

CCN1CC(CCN2CCOCC2)C(c2ccccc2)(c2ccccc2)C1=O (stereo not given)
inactive: Potency [1] | Potency [2] | Potency [3] | outcome [4] | Potency [5] | Potency [6] | Potency [7] | Potency [8] | Potency [9]

CCCCC(CC)COC(=O)COc1cc(Cl)c(Cl)cc1Cl (stereo not given)
inactive: Potency [1] | Potency [2] | Potency [3] | outcome [4] | Potency [5] | Potency [6] | Potency [7] | Potency [8] | Potency [9]

CCCCC1CCC(=O)O1 (stereo not given)
inactive: Potency [1] | Potency [2] | Potency [3] | outcome [4] | Potency [5] | Potency [6] | Potency [7] | Potency [8] | Potency [9]

O=C1N(c2ccccc2)c2ccccc2C1(Cc1ccncc1)Cc1ccncc1
inactive: Potency [1] | Potency [2] | Potency [3] | outcome [4] | Potency [5] | Potency [6] | Potency [7] | Potency [8] | Potency [9]

NC1=NCC2c3ccccc3Cc3ccccc3N12 (stereo not given)
inactive: Potency [1] | Potency [2] | Potency [3] | outcome [4] | Potency [5] | Potency [6] | Potency [7] | Potency [8] | Potency [9] | Potency [10]

CN1CCC[C@@H]1Cc1c[nH]c2ccc(CCS(=O)(=O)c3ccccc3)cc12
inactive: Potency [1] | Potency [2] | Potency [3] | outcome [4] | Potency [5] | Potency [6] | Potency [7] | Potency [8]

O=C(O[C@@H](C(=O)O)[C@@H](OC(=O)c1ccccc1)C(=O)O)c1ccccc1
inactive: Potency [1] | Potency [2] | Potency [3] | outcome [4] | Potency [5] | Potency [6] | Potency [7] | Potency [8]

Cc1ccsc1C(=CCCN1CCC[C@@H](C(=O)O)C1)c1sccc1C
inactive: Potency [1] | Potency [2] | Potency [3] | outcome [4] | Potency [5] | Potency [6] | Potency [7] | Potency [8] | Potency [9] | Potency [10]

CCc1cc(Cl)c(OC)c(C(=O)NC[C@@H]2CCCN2CC)c1O
inactive: Potency [1] | Potency [2] | Potency [3] | outcome [4] | Potency [5] | Potency [6] | Potency [7] | Potency [8] | Potency [9] | Potency [10]

CC(C)CCCCCCc1ccc(OCCOCCO)cc1
inactive: Potency [1] | Potency [2] | Potency [3] | outcome [4] | Potency [5] | Potency [6] | Potency [7] | Potency [8] | Potency [9] | Potency [10]

O=C1CCN(c2ccccc2)N1
inactive: Potency [1] | Potency [2] | Potency [3] | outcome [4] | Potency [5] | Potency [6] | Potency [7] | Potency [8] | Potency [9] | Potency [10]

OCc1ccccc1O
inactive: Potency [1] | Potency [2] | Potency [3] | outcome [4] | Potency [5] | Potency [6] | Potency [7] | Potency [8] | Potency [9] | Potency [10]

O=C1CCCc2ccccc21
inactive: Potency [1] | Potency [2] | Potency [3] | outcome [4] | Potency [5] | Potency [6] | Potency [7] | Potency [8] | Potency [9] | Potency [10]

C[C@@H]1CN(c2c(F)c(N)c3c(=O)c(C(=O)O)cn(C4CC4)c3c2F)C[C@H](C)N1
inactive: cytotoxicity [1] 5.9% [at 15.8 µM] | cytotoxicity increase [2] -7.06% [at 15.8 µM] | cytotoxicity increase [3] -0.635% [at 15.8 µM] | activity change, negative = cytotoxic [4] 0.182% [at 15.8 µM] | activity change, negative = cytotoxicity [5] 4.31% [at 15.8 µM] | activity change, negative = cytotoxicity [6] 0.0014% [at 15.8 µM] | activity change [7] -0.126% [at 15.8 µM, stronger effect = higher value] | activity change, negative = cytotoxicity [8] 5.84% [at 15.8 µM] | cytotoxicity increase [9] 0.794% [at 15.8 µM] | activity change, negative = cytotoxicity [10] 1.55% [at 19 µM]

— PubChem BioAssay (Tox21)
